# A selection: hits, their analogues and other compounds. The true share with any hit is near 3.4%.
# TEAD-YAP inh: TEAD-YAP interaction inhibition. HEK-TIYL cells, TEAD-Gal4/YAP UAS-luciferase luminescence. inhibition, % at 9.12 µM. hit rate 1.4% among 640,000. AID 1259422; in the data active means inhibition above about 32%;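 further: 0% = median of test compound wells and 100% = reference inhibitor wells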
# FBW7 activator: human FBW7 E3 ligase activation, primary screen; AlphaScreen FBW7–phospho-cyclin E peptide binding, activator screen; hit rate 0.13% among 650,000; normalized activity (activation), % at 26.1 µM; AID 1259310; in the data active means normalized activity above about 1.9%;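 further: purified mutant Fbw7 with reduced substrate affinity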
# GPR151 activ: human GPR151 activation. Q8TDV0. PathHunter beta-arrestin GPR151 cells, luminescence. activation, % at 11.2 µM. hit rate 1% among 650,000. AID 1508602; in the data active means activation above about 4.9%;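 further: 0% = median of compound wells and 100% = cells with positive control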
# MITF primary: blocks human microphthalmia-associated transcription factor; hit rate 0.91% among 650,000; O75030; inhibition, % at 2.6 µM; AlphaScreen MITF homodimerization, bead proximity signal; in the data active means inhibition above about 50%;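 further: 0% = vehicle wells with protein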
# Target sequence (O75030 whole entry, looked up): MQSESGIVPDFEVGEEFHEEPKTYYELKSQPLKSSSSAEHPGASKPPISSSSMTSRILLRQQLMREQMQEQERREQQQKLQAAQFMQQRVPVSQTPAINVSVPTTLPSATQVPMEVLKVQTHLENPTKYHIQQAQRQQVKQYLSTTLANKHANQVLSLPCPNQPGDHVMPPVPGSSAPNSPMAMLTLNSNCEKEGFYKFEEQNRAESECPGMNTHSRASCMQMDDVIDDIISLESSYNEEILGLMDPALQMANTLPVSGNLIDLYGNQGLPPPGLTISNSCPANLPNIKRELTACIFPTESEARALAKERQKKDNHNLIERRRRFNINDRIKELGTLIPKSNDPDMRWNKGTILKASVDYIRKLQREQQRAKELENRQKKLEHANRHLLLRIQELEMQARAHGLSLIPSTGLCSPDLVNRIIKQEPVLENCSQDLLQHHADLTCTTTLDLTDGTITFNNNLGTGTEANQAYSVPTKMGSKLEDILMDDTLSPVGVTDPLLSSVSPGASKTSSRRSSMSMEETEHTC
# MITF inh conf: human MITF inhibition, confirmation; AID 1259372; hit rate 16% among 4,700; inhibition, % at 2.6 µM; AlphaScreen MITF homodimerization, biotin/His-MITF beads; shares compounds with MITF primary;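 active means inhibition above a cutoff derived from the DMSO control wells, cut at about 28% in these data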;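 further: 0% = MITF dimer wells with DMSO only; inhibitors lower the bead chemiluminescence by keeping MITF from dimerizing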
# AS interf DR: AlphaScreen optical interference, dose response counter-screen; shares compounds with MITF primary; AlphaScreen optical interference counterscreen, cell-free; hit rate 6% among 480; IC50, µM; AID 1259373; call rule not given here
# AlphaScreen intf2: counter-screen: compounds optically interfering with AlphaScreen | shares compounds with MITF primary | LysRS AlphaScreen counterscreen, signal interference, triplicate | inhibition, % at 2.6 µM | hit rate 7.6% among 4,700 | AID 1259376;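 active means inhibition above a cutoff derived from the DMSO control wells, cut at about 30% in these data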
# * marks the source's active call; other numbers are inactive results; nt = not tested or not shown.
SMILES,TEAD-YAP inh,FBW7 activator,GPR151 activ,MITF primary,MITF inh conf,AlphaScreen intf2,others
COc1ccc(NC(=O)C2(N(Cc3ccco3)C(=O)Cc3nc(N)n[nH]3)CCCCC2)cc1,-8,0,-2,23,nt,nt,
COc1cccc(CN2CCN(Cc3cccc(F)c3)CC2)c1OC,-5,0,-1,66*,14,21,
COc1cccc(CN2CCN(Cc3ccc4ccccc4c3)CC2)c1OC,-8,0,-1,76*,-3,16,
CCOC(=O)C(=O)Nc1sc(C(=O)N2CCOCC2)c(C)c1C#N,-2,1,1,71*,-6,-2,
CC1(C)Cc2c(sc(NC(=S)NC(=O)c3ccccc3)c2C#N)CO1,-8,0,1,-5,nt,nt,
CC(=O)c1c(C)nc2ccccc2c1-c1ccccc1,4,0,2,6,nt,nt,
Sc1c(C=Nc2ccc(Br)cc2)sc2ccccc12,-12,0,1,13,nt,nt,
O=[N+]([O-])c1ccccc1CN1CCN(C/C=C/c2ccccc2)CC1,11,0,1,58*,8,25,
COc1ccc(CCN2C(=O)CC(C(=O)Nc3cccc(Cl)c3)SC2=Nc2ccc(F)cc2)cc1OC (stereo not drawn),2,0,1,-5,nt,nt,
Cc1ncc(CO)c(/C=N/NC(=S)Nc2cccc(S(=O)(=O)N(C)C)c2)c1O,4,0,0,68*,7,22,
Cc1cccc(C)c1OCC(O)CN1CCN(c2ccccc2F)CC1 (stereo not drawn),-10,0,3,-8,nt,nt,
CCC(=O)NC(=S)NNC(=O)c1ccccc1O,-10,-1,-2,63*,13,69*,
O=C(CCC1CCCC1)Nc1noc2ccccc12,-7,0,2,6,nt,nt,
O=C(CN1CCCCC1)Nc1c2c(nc3c1CCC3)CCCC2,5,0,1,71*,1,-3,
CCCCCn1c(N2CCCC2)nc2c1c(=O)[nH]c(=O)n2C,4,0,0,7,nt,nt,
O=C(CC(NCc1ccco1)C(=O)O)Nc1ccc(Oc2ccccc2)cc1 (stereo not drawn),-2,0,1,6,nt,nt,
O=C(O)c1cc([N+](=O)[O-])cc2c1-c1c(cc([N+](=O)[O-])cc1[N+](=O)[O-])/C2=C/c1ccco1,3,-2,0,62*,68*,22,AS interf DR=>6.5
O=C(Cc1cccc2ccccc12)Nc1nnc(-c2ccncc2)o1,2,0,0,71*,52*,98*,
c1cncc(CN2CCN(Cc3ccncc3)CC2)c1,5,0,1,77*,7,0,
CCc1ccccc1Nc1nc(-c2cccc(NC(C)=O)c2)cs1,-2,0,5,53*,7,14,
CCN1CCN(CCCCOc2cccc(C(C)=O)c2)CC1,-7,0,1,59*,10,18,
Clc1ccccc1CN1CCN(Cc2ccccn2)CC1,-16,0,-1,74*,-1,1,
O=C(N/N=C\c1ccccn1)c1ccccn1,-44,-1,-2,54*,28*,82*,
NC(=O)c1c(NC(=O)CCC(=O)O)sc2c1CCC2,-7,0,0,-13,nt,nt,
O=S(=O)(N=S(=O)(/C=C/c1ccccc1)c1ccccc1)c1ccccc1 (stereo not drawn),35*,0,0,84*,28*,9,AS interf DR=>5.4
SMILES,TEAD-YAP inh,FBW7 activator,GPR151 activ,MITF primary,MITF inh conf,AlphaScreen intf2,others
CN(CCN1CCOCC1)C1CCN(C(=O)CNC(=O)/C=C/c2cccs2)CC1,7,0,-1,62*,1,13,
Nc1nc(SCc2nc3ccccn3c2Br)n[nH]1,8,0,-2,21,nt,nt,
COc1ccccc1C(=O)NC1(C(F)(F)F)NC(=O)N(c2ccccc2)C1=O (stereo not drawn),5,0,0,88*,8,11,
CCS(=O)(=O)N1CCN(Cc2ccccc2OC)CC1,3,0,-1,58*,7,11,
COc1cccc(C2CC(c3cccs3)=NN2C(=O)CSc2nnc(CNC(=O)c3ccccc3)n2-c2ccccc2)c1OC (stereo not drawn),3,1,0,70*,-11,0,
COc1cccc(/C=N/NC(=O)c2cc(O)c(O)c(O)c2)c1O,8,0,-2,46,nt,nt,
CC(C)CN1CCc2nnc(CCNC(=O)COc3ccccc3)n2CC1,-2,0,-1,5,nt,nt,
CCN1CCN(Cc2ccc(OC)c(OCc3ccccc3)c2)CC1,0,0,-1,13,nt,nt,
CCC(=Nc1ccccc1N)c1c(O)n(Cc2ccccc2)c(=O)[nH]c1=O,-23,1,-2,7,nt,nt,
O=S(=O)(Cc1ccc(F)cc1)NCC(c1ccsc1)N1CCOCC1 (stereo not drawn),6,0,0,78*,-2,-1,
COc1ccccc1CNc1c(-c2ccccc2)c(=O)c1=O,20,0,1,0,nt,nt,
COc1cc(Br)cc(/C=N/NC(=O)c2ccccc2Br)c1O,3,0,1,38,nt,nt,
Cc1[nH]c2ccccc2c(=O)c1CN1CCN(C)CC1,-5,0,-1,12,nt,nt,
CC(C(=O)N1CCCC1)N1CCN(C(c2ccccc2)c2ccccc2)CC1 (stereo not drawn),1,0,-2,85*,5,15,
CC(C)NC(=O)C1CCN(Cc2ccc(C(F)(F)F)cc2)CC1,1,1,-1,52*,-5,-5,
O=[N+]([O-])c1cc(CN2CCOCC2)c2cccnc2c1O,13,0,-1,106*,107*,99*,
COc1cccc(C(=O)Oc2cccc(/C=C3/C(=N)N4C=CSC4=NC3=O)c2)c1,3,0,-2,19,nt,nt,
COc1ccc(Cl)cc1N1CC(O)=C(c2nc3ccccc3[nH]2)C1=N,-5,0,1,9,nt,nt,
CC1CN(CC(=O)Nc2ccc(F)cc2)CC(C)O1 (stereo not drawn),4,0,3,55*,13,13,
CCOC(=O)c1cc(-c2ccccc2)n(CCCN2CCOCC2)c1C,14,0,-1,10,nt,nt,
CCCN(CCC)C1=C(C(=O)c2ccccc2)N(C)S(=O)(=O)c2ccccc21,14,0,1,4,nt,nt,
CCOc1cccc(OCCCNCCCOC)c1,1,0,1,89*,-6,14,
CCCCCNC1=C(c2cn(C)c3ccccc23)C(=O)N(C)C1=O,nt,nt,0,6,nt,nt,
COc1cc(OC)c(CN2CCCC(O)C2)cc1Br (stereo not drawn),5,2,-1,54*,33*,-4,AS interf DR=>6.5
CCC(C)(C)c1ccc(OCCN2CCNCC2)c(Cl)c1,-1,0,1,61*,-8,-6,
Cc1ccc(C(=O)/C=C/c2ccc(-c3cccc(C(F)(F)F)c3)o2)cc1,6,0,2,-1,nt,nt,
C/C=C/c1ccc(OCCCNC2CCCC2)c(OC)c1,6,0,-1,51*,-6,1,
c1cncc(-c2n[nH]c(C3CCN(Cc4ccncc4)CC3)n2)c1,-3,0,-1,54*,5,11,
COc1cccc(-n2c(=O)c3sccc3n(CC(=O)N3CCCCC3C)c2=O)c1 (stereo not drawn),-6,0,-1,-10,nt,nt,
CCC(C)c1ccccc1OCCOCCN1CCOCC1 (stereo not drawn),5,0,0,76*,-9,-5,

# Source: PubChem (The Scripps Research Institute Molecular Screening Center)
